Hit rate of the full screen: of about 5,500 compounds, about 2,000 (36%) were called active. Inconclusive results (about 18%) are left out. No stated cut-off is given here; in the data, active means normalized growth mostly below about 0.91 (no sharp cut-off); inconclusive means no clear call, values can overlap the other calls; inactive means mostly above about 0.92. The list shows a part of the results.
Assay: chemical genetic growth profiling, strain panel (AID 1159580);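 further: tested at 20 µM; growth read once vehicle control cultures reached saturation at 30 °C; 1 = growth at the plate median or of vehicle wells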
Settings: growth OD

Measured: normalized growth

CCCCCC(=O)O[C@]1(C(C)=O)CCC2C3CCC4=CC(=O)CC[C@]4(C)C3CC[C@@]21C (some centres undefined)
inactive: S. cerevisiae deletion strains, locus YJR066W, strain TOR1, stronger effect = lower value 0.939 | S. cerevisiae deletion strains, locus YKL009W, strain mrt4, stronger effect = lower value 1.01 | S. cerevisiae deletion strains, locus YKL068W, stronger effect = lower value 1 | S. cerevisiae deletion strains, locus YKL085W, strain MDH1 (second series), stronger effect = lower value 1.01 | S. cerevisiae deletion strains, locus YKL085W, strain MDH1, stronger effect = lower value 1.01 | S. cerevisiae deletion strains, locus YKL160W, strain elf1, stronger effect = lower value 0.998 | S. cerevisiae deletion strains, locus YKL190W, strain CNB1, stronger effect = lower value 1.01 | S. cerevisiae deletion strains, locus YKR001C, strain vps1, stronger effect = lower value 1.01 | S. cerevisiae deletion strains, locus YKR026C, strain gcn3, stronger effect = lower value 1 | S. cerevisiae deletion strains, locus YKR091W, strain srl3, stronger effect = lower value 0.99 | S. cerevisiae deletion strains, locus YLL001W, strain dnm1, stronger effect = lower value 1 | S. cerevisiae deletion strains, locus YLL026W, stronger effect = lower value 1.01 | S. cerevisiae deletion strains, locus YLL041C, strain sdh2, stronger effect = lower value 0.99 | S. cerevisiae deletion strains, locus YLR027C, strain aat2, stronger effect = lower value 1 | S. cerevisiae deletion strains, locus YLR039C, strain RIC1, stronger effect = lower value 1.02 | S. cerevisiae deletion strains, locus YLR058C, strain SHM2, stronger effect = lower value 1.02 | S. cerevisiae deletion strains, locus YLR102C, strain apc9, stronger effect = lower value 1.01 | S. cerevisiae deletion strains, locus YLR113W, strain HOG1, stronger effect = lower value 0.988 | S. cerevisiae deletion strains, locus YLR221C, strain rsa3, stronger effect = lower value 0.999 | S. cerevisiae deletion strains, locus YLR258W, strain gsy2, stronger effect = lower value 1 | S. cerevisiae deletion strains, locus YLR262C, strain YPT6 (second series), stronger effect = lower value 1.02 | S. cerevisiae deletion strains, locus YLR262C, strain YPT6, stronger effect = lower value 1.09 | S. cerevisiae deletion strains, locus YLR268W, strain sec22, stronger effect = lower value 1.02 | S. cerevisiae deletion strains, locus YLR320W, strain mms22, stronger effect = lower value 1.01 | S. cerevisiae deletion strains, locus YLR330W, strain CHS5, stronger effect = lower value 1.01 | S. cerevisiae deletion strains, locus YLR342W, strain FKS1 (second series), stronger effect = lower value 0.997 | S. cerevisiae deletion strains, locus YLR342W, strain FKS1, stronger effect = lower value 0.996 | S. cerevisiae deletion strains, locus YLR357W, strain rsc2, stronger effect = lower value 1.01 | S. cerevisiae deletion strains, locus YLR370C, strain arc18, stronger effect = lower value 0.998 | S. cerevisiae deletion strains, locus YLR371W, strain rom2, stronger effect = lower value 1.01 | S. cerevisiae deletion strains, locus YLR384C, strain iki3, stronger effect = lower value 0.996 | S. cerevisiae deletion strains, locus YLR418C, strain cdc73, stronger effect = lower value 1.01 | S. cerevisiae deletion strains, locus YML016C, strain PPZ1, stronger effect = lower value 1 | S. cerevisiae deletion strains, locus YML032C, strain rad52, stronger effect = lower value 1.01 | S. cerevisiae deletion strains, locus YML120C, strain ndi1, stronger effect = lower value 1 | S. cerevisiae deletion strains, locus YML124C, strain tub3, stronger effect = lower value 1 | S. cerevisiae deletion strains, locus YMR058W, strain fet3, stronger effect = lower value 1.01 | S. cerevisiae deletion strains, locus YMR078C, strain ctf18, stronger effect = lower value 1.01 | S. cerevisiae deletion strains, locus YMR125W, strain sto1, stronger effect = lower value 1.01 | S. cerevisiae deletion strains, locus YMR129W, stronger effect = lower value 1 | S. cerevisiae deletion strains, locus YMR205C, strain PFK2, stronger effect = lower value 0.973 | S. cerevisiae deletion strains, locus YMR223W, strain ubp8, stronger effect = lower value 1.01 | S. cerevisiae deletion strains, locus YMR231W, strain pep5, stronger effect = lower value 1 | S. cerevisiae deletion strains, locus YMR307W, strain GAS1, stronger effect = lower value 1.1 | S. cerevisiae deletion strains, locus YNL067W, strain RPL9B, stronger effect = lower value 0.998 | S. cerevisiae deletion strains, locus YNL071W, strain lat1, stronger effect = lower value 1 | S. cerevisiae deletion strains, locus YNL128W, strain TEP1, stronger effect = lower value 1.02 | S. cerevisiae deletion strains, locus YNL183C, strain NPR1, stronger effect = lower value 0.965 | S. cerevisiae deletion strains, locus YNL209W, strain ssb2, stronger effect = lower value 1 | S. cerevisiae deletion strains, locus YNL233W, strain BNI4, stronger effect = lower value 1.03 | S. cerevisiae deletion strains, locus YNL248C, strain rpa49, stronger effect = lower value 1 | S. cerevisiae deletion strains, locus YNL250W, strain rad50, stronger effect = lower value 1.01 | S. cerevisiae deletion strains, locus YNL271C, strain bni1, stronger effect = lower value 1.02 | S. cerevisiae deletion strains, locus YNL298W, strain CLA4, stronger effect = lower value 1.02 | S. cerevisiae deletion strains, locus YNL307C, strain MCK1, stronger effect = lower value 1.01 | S. cerevisiae deletion strains, locus YNL322C, strain KRE1 (second series), stronger effect = lower value 0.999 | S. cerevisiae deletion strains, locus YNL322C, strain KRE1, stronger effect = lower value 1.01 | S. cerevisiae deletion strains, locus YNR049C, strain mso1, stronger effect = lower value 1 | S. cerevisiae deletion strains, locus YNR052C, strain pop2, stronger effect = lower value 1.02 | S. cerevisiae deletion strains, locus YOL012C, strain htz1 1.02 | S. cerevisiae deletion strains, locus YOL147C, strain pex11, stronger effect = lower value 1 | S. cerevisiae deletion strains, locus YOR001W, strain rrp6, stronger effect = lower value 1.01 | S. cerevisiae deletion strains, locus YOR061W, strain CKA2, stronger effect = lower value 1 | S. cerevisiae deletion strains, locus YOR069W, strain VPS5, stronger effect = lower value 1.01 | S. cerevisiae deletion strains, locus YOR070C, strain gyp1, stronger effect = lower value 1 | S. cerevisiae deletion strains, locus YOR080W, strain dia2, stronger effect = lower value 1 | S. cerevisiae deletion strains, locus YOR083W, strain WHI5, stronger effect = lower value 0.997 | S. cerevisiae deletion strains, locus YOR106W, strain vam3, stronger effect = lower value 1.01 | S. cerevisiae deletion strains, locus YOR136W, strain idh2, stronger effect = lower value 1.02 | S. cerevisiae deletion strains, locus YOR144C, strain elg1, stronger effect = lower value 1.01 | S. cerevisiae deletion strains, locus YOR184W, strain ser1, stronger effect = lower value 0.969 | S. cerevisiae deletion strains, locus YOR231W, strain MKK1, stronger effect = lower value 0.976 | S. cerevisiae deletion strains, locus YOR265W, strain rbl2, stronger effect = lower value 0.998 | S. cerevisiae deletion strains, locus YOR270C, strain vph1, stronger effect = lower value 1.04 | S. cerevisiae deletion strains, locus YOR290C, strain snf2, stronger effect = lower value 0.959 | S. cerevisiae deletion strains, locus YOR316C, strain cot1, stronger effect = lower value 1.01 | S. cerevisiae deletion strains, locus YPL051W, strain arl3, stronger effect = lower value 1.01 | S. cerevisiae deletion strains, locus YPL055C, strain LGE1, stronger effect = lower value 1.01 | S. cerevisiae deletion strains, locus YPL078C, strain atp4, stronger effect = lower value 1.01 | S. cerevisiae deletion strains, locus YPL106C, strain sse1, stronger effect = lower value 0.986 | S. cerevisiae deletion strains, locus YPL240C, strain hsp82, stronger effect = lower value 0.991 | S. cerevisiae deletion strains, locus YPL241C, strain CIN2, stronger effect = lower value 1 | S. cerevisiae deletion strains, locus YPL256C, strain CLN2, stronger effect = lower value 0.958 | S. cerevisiae deletion strains, locus YPR119W, strain clb2, stronger effect = lower value 1.01 | S. cerevisiae deletion strains, locus YPR141C, strain kar3, stronger effect = lower value 1.01 | S. cerevisiae deletion strains, locus YPR163C, strain tif3, stronger effect = lower value 1.01 | S. cerevisiae deletion strains, locus YPR167C, strain met16, stronger effect = lower value 1.01 | S. cerevisiae deletion strains, strain wtn01, stronger effect = lower value 1.01 | S. cerevisiae strains, strain wild type, stronger effect = lower value 1.01

Reference: PubChem BioAssay AID1159580 (chemical genetic matrix, 2015)
